The source holds several records for some structures; these can differ, active in one and inactive in another. The source made the active and inactive calls. Rule for the calls: active = hit-call score of the fitted dose curve at least 0.9, where 1 is the maximum; inactive = score below 0.9.

Heat shock factor protein 1 (Homo sapiens), sequence (Q00613 whole entry, looked up): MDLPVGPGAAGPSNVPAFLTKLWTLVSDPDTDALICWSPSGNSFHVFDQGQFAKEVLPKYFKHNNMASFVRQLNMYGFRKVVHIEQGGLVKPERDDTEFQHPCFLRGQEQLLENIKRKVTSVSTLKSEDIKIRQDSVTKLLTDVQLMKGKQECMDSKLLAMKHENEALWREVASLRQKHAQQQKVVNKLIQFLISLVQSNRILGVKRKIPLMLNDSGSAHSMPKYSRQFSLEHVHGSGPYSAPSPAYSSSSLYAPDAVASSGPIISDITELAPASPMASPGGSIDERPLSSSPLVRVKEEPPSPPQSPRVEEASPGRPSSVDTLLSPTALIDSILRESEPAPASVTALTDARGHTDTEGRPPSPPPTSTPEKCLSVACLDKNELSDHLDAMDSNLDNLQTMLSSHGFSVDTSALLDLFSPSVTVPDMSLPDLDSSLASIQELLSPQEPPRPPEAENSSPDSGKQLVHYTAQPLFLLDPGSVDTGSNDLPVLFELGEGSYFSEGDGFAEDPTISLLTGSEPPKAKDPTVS

The assay deals with Heat shock factor protein 1 (Homo sapiens) (UniProt Q00613). Kind of assay: ATG_HSE_CIS: Attagene CIS-FACTORIAL HepG2 Assay for human Heat Shock Transcription Factor 1 (HSE) (AID 2282953). The settings on record: HepG2 HSE cis-reporter, Attagene RNA transcription; actives raise or lower the signal. The procedure:
ATG_CIS is a cell-based, multiplexed-readout assay that uses HepG2, a human liver cell line, with measurements taken at 24 hours after chemical dosing in a 24-well plate.ATG_HSE_CIS is one of 52 assay component(s) measured or calculated from the ATG_CIS assay. It is designed to make measurements of mRNA induction, a form of inducible reporter, as detected with fluorescence intensity signals by Reverse transcription polymerase chain reaction (RT-PCR) and Capillary electrophoresis technology.Data from the assay component ATG_HSE_CIS was analyzed into 1 assay endpoint. This assay endpoint, ATG_HSE_CIS, was analyzed with bidirectional fitting relative to DMSO as the negative control and baseline of activity. Using a type of inducible reporter, measures of mRNA for gain or loss-of-signal activity can be used to understand the reporter gene at the transcription factor-level as they relate to the gene HSF1. Furthermore, this assay endpoint can be referred to as a primary readout, because this assay has produced multiple assay endpoints where this one serves a reporter gene function. To generalize the intended target to other relatable targets, this assay endpoint is annotated to the dna binding intended target family, where the subfamily is heat shock protein.
Human liver HepG2 cells are transiently transfected with multiple reporter transcription units (MRTUs) in 6-well plates using FuGene 6 reagent (Roche; 3 ml FuGene/1 mg DNA). The MRTU constructs are regulated by a cis-regulating element (promoter). […] A major difference between the CIS and TRANS system is that in CIS activities of endogenous TFs are measured, whereas the TRANS assay evaluates changes in activities of exogenous, chimeric NR-Gal4 proteins. […] At the end of 24 hour incubation, total RNA was isolated using TriZol reagent (Invitrogen). The isolated RNA is then reverse-transcribed using oligo(dT) primer and Mo-MLV reverse transcriptase (Invitrogen) with DNAse I (Ambion) treatment for 30 min. The one-tenth of the produced cDNA was amplified by PCR using Taq DNA polymerase (Invitrogen) and two reporter sequence-specific primers. The PCR products were fluorescently labeled by primer extension with 6-arboxyfluorescein (6-FAM) 5'-labeled reporter sequence-specific primer (2 min at 95 C, 20 s at 68 C and 10 min at 72 C) and these products were digested with 5U of HpaI (New England Biolabs) for 2h at 37 C. The fragments were purified using Qiaquick PCR columns (Qiagen), analyzed on an ABI 3130xL genetic analyzer (Applied Biosystems) with peak positions identified by using a set of X-rhodamine (ROX)-labeled MapMarker1000 molecular weight standards (BioVentures). The raw capillary electrophoresis data was processed using Attagraph software (Attagene).
`O=[Si]=O`: the molecule was called inactive. For the molecule `CC(=O)O[C@]1(C(C)=O)CC[C@H]2[C@@H]3C=C(Cl)C4=CC(=O)[C@@H]5C[C@@H]5[C@]4(C)[C@H]3CC[C@@]21C`, the outcome was inactive and the half-maximal activity concentration (AC50) (in general, the concentration at which the activity in the assay is half-maximal) is 83.8 µM (active) [middle of 4 runs]. For `COc1ccc(OC(F)(F)F)cc1CN[C@H]1CCCN[C@H]1c1ccccc1`, the AC50 is 2.74 µM (active). As for `CCCCCCCCCCCCCCCCO`, the outcome was inactive.

Turning to `CCCCC(CC)COC(=O)CCCCCCCC(=O)OCC(CC)CCCC` (stereo not given), the molecule was classed as inactive. On the same count and under the same terms, then `O=C1CCCCC1`, with “inactive”.

For the molecule `CC(C)(C)c1ccccc1`, the outcome was inactive. On to `CN(C)C(=O)NC1(c2ccccc2)CCN(CC[C@@]2(c3ccc(F)c(F)c3)CN(C(=O)c3ccccc3)CCO2)CC1`, for which the molecule was called inactive. As for `CSc1ccc(Oc2ccc(S(N)(=O)=O)cc2CN(C)C)cc1C`, the molecule was classed as inactive. Same read-out and setting: for `Oc1ccccc1O` the value was “inactive”; for `CC(C)c1cccc(C(C)C)c1`, “inactive”; for `CCc1nc(N)nc(N)c1-c1ccc(Cl)cc1`, “inactive”. For `CN(C)CCCN(C)CCCN(C)C`, the molecule was classed as inactive. Still for that read-out and setting: then `O=NO`, with “inactive”.

Turning to `CC(C)(O)c1ccc(CNC(=O)c2cccnc2Oc2ccc(F)cc2)cc1`, the outcome was inactive. As to `CCCCCCCCCCCCCCOS(=O)(=O)O`, the molecule was called inactive. In the case of `NC(=Nc1ccccc1)Nc1ccccc1`, the call was inactive. On the same count and under the same terms, then `CC(C)OC(=O)C(C)(C)Oc1ccc(C(=O)c2ccc(Cl)cc2)cc1`, with “inactive”; and `C=CCCCCCCCCCCCC`, with “inactive”. With `CCCCc1nc2cccnc2n1Cc1ccc(-c2ccccc2-c2nnn[nH]2)cc1`, the molecule was classed as inactive. Regarding `CCN(CC)CCOc1ccc(C(=C(Cl)c2ccccc2)c2ccccc2)cc1`, the AC50 is 14.3 µM (active) and the call was inactive. As to `CC(N)=O`, the AC50 is 133 µM (active) and the outcome was inactive. In the case of `O=C(Oc1ccccc1)c1cccc(C(=O)Oc2ccccc2)c1`, the outcome was inactive.

With `COc1ccc(C(=O)Nc2nc3ccccc3c(NCc3ccccc3)c2C#N)cc1`, the call was inactive. Consider `CCCC(=O)O`, for which the molecule was called inactive.

Turning to `Cc1cc(SC2=C(O)C[C@@](CCc3ccc(N)cc3)(C(C)C)OC2=O)c(C(C)(C)C)cc1CO`, the molecule was called inactive. In the case of `C/C=C/c1ccc(OC)cc1`, the molecule was called inactive. For `CCOCCOCCO`, the molecule was called inactive.

Regarding `Cc1cc(Cc2ccc(N)c(C)c2)ccc1N`, the molecule was classed as inactive.

With `C#CC(O)C(CC)CCCC` (stereo not given), the molecule was classed as inactive. Turning to `CO[C@@H]1COCC[C@@H]1N[C@@H]1CC[C@@](C(=O)N2CCc3ncc(C(F)(F)F)cc3C2)(C(C)C)C1`, the molecule was classed as inactive. With `O=C1NC(=O)C(c2ccccc2)(c2ccccc2)N1`, the result was inactive.

Take `O=C1O[C@H]([C@H](O)CO)C(O)=C1O`: the result was inactive. Turning to `Oc1ccc(O)cc1`, the result was inactive.

For `CC(=O)S[C@H](C(=O)N[C@H]1Cc2ccccc2[C@H]2CCC[C@@H](C(=O)O)N2C1=O)C(C)C`, the outcome was inactive. Still for that read-out and setting: then `Cc1occc(=O)c1O`, with “inactive”; and `CCCCOC(=O)CCCCC(=O)OCCCC`, with “inactive”.
